# Compound activity from PubChem.
# The list is not random: actives were taken first. Their share in the collection is about 4.7%.
# TGFb SMAD3 inh: inhibitors of TGF-b signaling; HepG2 CAGA-GFP TGF-b/SMAD3 reporter, GFP fluorescence, 18 h; TGF-beta stimulated, 500 pg/mL final; Potency, µM (doses to about 46.1 µM), for the others: top-dose activity, negative = inhibition, actives largely listed as inhibitors; 410,000 tested, 1.2% active; AID 588855; note: potency is the fitted concentration of half-maximal effect; % is set by controls: 0 for no effect and ±100 for the full control effect; nearly all actives have a fitted effect of over 65% in size
#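 HEPG2 CAGA-GFP reporter cells (1000/well, DMEM with 1% FBS) received compounds, then recombinant TGF-beta at 500 pg/mL final for 18 hours at 37 degrees C. Per-cell GFP summed per well was normalised to unstimulated and stimulated DMSO controls before curve fitting.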
# D3 ag: D3 dopamine receptor (human) agonism; D3R DiscoveRx beta-arrestin cells, luminescence, 90 min; max activation, %; 410,000 tested, 0.58% active; AID 652048; in the data active = max activation above about 30%; note: 0% is about no effect
# Target sequence (P35462 whole entry, looked up): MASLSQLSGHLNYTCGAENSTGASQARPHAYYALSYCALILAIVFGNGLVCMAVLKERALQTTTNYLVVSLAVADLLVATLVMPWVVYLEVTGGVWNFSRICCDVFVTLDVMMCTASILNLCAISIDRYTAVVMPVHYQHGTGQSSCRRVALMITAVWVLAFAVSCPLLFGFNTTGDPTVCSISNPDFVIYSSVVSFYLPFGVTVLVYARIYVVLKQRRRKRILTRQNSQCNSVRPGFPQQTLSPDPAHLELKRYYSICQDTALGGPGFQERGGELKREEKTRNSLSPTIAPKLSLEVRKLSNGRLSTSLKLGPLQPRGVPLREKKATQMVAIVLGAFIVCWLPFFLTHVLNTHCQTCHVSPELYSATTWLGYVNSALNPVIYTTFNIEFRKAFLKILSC
#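 Agonist-mode cell screen: cells plated at 1500/well and incubated overnight at 37 °C, then exposed to library compounds for 90 min at 37 °C. Detection reagent was added for 30–60 min at room temperature, and luminescence was read.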
# ATXN2 expr inh: ATXN2 expression inhibition | HEK-293 ATXN2-luciferase reporter, luminescence, 24 h | Potency, µM (titrated, usually from 57 µM), without a hit: top-dose activity change, negative = inhibition, hits mostly inhibitors | 360,000 tested, 0.72% active | AID 1745845; note: potency is the fitted concentration of half-maximal effect; % is set by controls: 0 for no effect and ±100 for the full control effect; nearly all actives have a fitted effect of over 55% in size
#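 ATXN2-luciferase reporter cells (luciferase flanked by upstream and downstream ATXN2 gene portions) were treated 24 h at 37 °C with compounds at up to 57 uM. SteadyGlo luminescence gave expression; GF-AFC fluorescence gave viability.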
# D3 antag: D3 dopamine receptor (human) antagonism | P35462 | D3R cells, DiscoveRx beta-arrestin luminescence, antagonist mode; stronger effect = lower value | max response, negative = inhibition, % | 360,000 tested, 2.5% active; in the data active = max response below about -50%; inconclusive = no clear call, values can overlap the other calls; note: % is set by controls: 0 for no effect and ±100 for the full control effect
#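 Cells plated overnight at 1500 cells/well, then exposed to library compounds with dopamine controls for 90 minutes at 37 degrees C. DiscoveRx reagent added for 30–60 minutes at room temperature; luminescence read, quantitative HTS format.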
# HepG2 tox-1: kills HepG2 cells in TGF-b inhibitor counter-screen; HepG2 CAGA-GFP viability, ATP luminescence, 18 h; Potency, µM (titrated, usually from 46.1 µM), for the others: at the highest dose activity change, negative = cytotoxicity, usual class: cytotoxic; 410,000 tested, 0.76% active; AID 588856; note: potency is the fitted concentration of half-maximal effect
#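 HepG2 CAGA-GFP cells (1000/well, DMEM with 1% FBS) received compound, then TGF-beta at 500 pg/mL final, and were incubated 18 hours at 37 degrees C. Viability was read by CellTiter-Glo luminescence. Media-only wells were set as complete cell-killing and DMSO as no toxicity.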
# S2 tox: cell viability loss in ATXN counter-screen | 400,000 tested, 0.49% active | S2 cells (HEK-293 line with an ATXN2-luciferase reporter) viability, CellTiter-Fluor protease fluorescence, 24 h | AID 651635 | Potency, µM (highest dose often 56.7 µM), actives largely listed as cytotoxic; note: potency is the fitted concentration of half-maximal effect; nearly all actives have a fitted effect of over 40% in size
# TGFb CAGA inh: confirmation of TGF-b signaling inhibitors in HepG2 reporter cells | shares compounds with TGFb SMAD3 inh | 1,600 tested, 63% active | Potency, µM (highest dose often 46.1 µM), for inactives: at the top dose activity, negative = inhibition, usual class: inhibitors | HepG2 CAGA-GFP TGF-b reporter, GFP fluorescence, 18 h; cells stimulated with TGF-beta, 500 pg/mL; note: potency is the fitted concentration of half-maximal effect; % is set by controls: 0 for no effect and ±100 for the full control effect; nearly all actives have a fitted effect of over 65% in size
# HepG2 tox-2: HepG2 cytotoxicity, TGF-b inhibitor counterscreen; shares compounds with TGFb SMAD3 inh; HepG2 CAGA-GFP viability, ATP luminescence, 18 h; cells stimulated with TGF-beta, 500 pg/mL; Potency, µM (titrated, usually from 46.1 µM), for the others: at the top dose activity, negative = cytotoxicity, most hits filed as inhibitors; 1,600 tested, 27% active; AID 720535; note: potency is the fitted concentration of half-maximal effect; % is set by controls: 0 for no effect and ±100 for the full control effect; nearly all actives have a fitted effect of over 70% in size
# TGFb CCL64 inh: TGF-b inhibition, CCL64 orthogonal assay; shares compounds with TGFb SMAD3 inh; CCL64 CAGA-GFP reporter, TGF-b stimulated, GFP fluorescence, 18 h; Potency, µM (top dose mostly 46.1 µM), for the others: at the highest dose activity, negative = inhibition, most hits filed as inhibitors; 1,600 tested, 41% active; note: potency is the fitted concentration of half-maximal effect; nearly all actives have a fitted effect of over 65% in size
# COP TGFb inh: validation of TGF-b inhibitors in HepG2 COP promoter reporter | shares compounds with TGFb SMAD3 inh | HepG2 COP-GFP TGF-b reporter, GFP fluorescence, 18 h; cells stimulated by added recombinant TGF-beta | Potency, µM (doses to about 46.1 µM), for the others: at the top dose activity, negative = inhibition, hits mostly inhibitors | 1,600 tested, 3% active | AID 720537; note: potency is the fitted concentration of half-maximal effect; nearly all actives have a fitted effect of over 70% in size
# * = called active by the depositor; i = inactive; ? = inconclusive; / = no result shown; [ ] = another dose, or the depositor's remark. Unless noted, calls come from the whole dose curve; as a rule, active = well fitted curve in the direction sought with a large enough effect; inconclusive = small, poorly fitted or top-dose-only effect, or another doubt; inactive = no such curve, though single readings can be large; an effect the other way counts as inactive or inconclusive.
SMILES,TGFb SMAD3 inh,D3 ag,ATXN2 expr inh,D3 antag,HepG2 tox-1,S2 tox,TGFb CAGA inh,HepG2 tox-2,TGFb CCL64 inh,COP TGFb inh
COc1ccc(NC2=NC3(CCCCC3)N=C(N)N2)cc1,-11%,0,3%,-13,-4%,i,/,/,/,/
O=C(O)CNCC1COc2ccccc2O1 (centres undefined),-15%,0,4%,16,8%,i,/,/,/,/
Cc1ccc2nc(SCC(=O)c3cc(C)n(C)c3C)[nH]c2c1,?,-5,13%,8,-13%,i,/,/,/,/
COc1ccc(CNC(=O)c2c(C)oc3c2C(=O)c2ccccc2C3=O)cc1,1µM*,-7,?,-72*,0.89µM*,i,0.65µM*,1µM*,5.2µM*,2.1µM*
Cc1ccc(NC(=O)Cn2c(=O)n(Cc3ccc4c(c3)OCO4)c(=O)c3oc4ccccc4c32)cc1C,-5%,-22,/,/,-3%,/,/,/,/,/
S=C(NCCc1ccccc1)N1CCN(C(=S)NCCc2ccccc2)CC1,5%,-4,-11%,23,-33%,?,/,/,/,/
O=C1C=CC2(C=C1)O[C@H](Cc1ccccc1)[C@@H](Cc1ccccc1)O2,4.5µM*,-30,?,-109*,-120%,3µM*,3.3µM*,6.5µM*,1µM*,?
CCOC(=O)c1sc(NS(=O)(=O)c2ccc(F)cc2)nc1C,-2%,4,-25%[11.3 µM],15,4%,i,/,/,/,/
CC(=O)Oc1ccc2ccccc2c1C(NC(=O)Cc1ccccc1)c1ccccc1 (centres undefined),10µM*,-17,?,-15,-36%,?,29µM*,?,?,65%
CCC(=O)NC(c1ccc(OC)cc1)c1cc(Cl)c2cccnc2c1O (centres undefined),7.9µM*,5,?,-17,-32%,i,-24%,?,8.2µM*,21%
CCC1(OC(=O)CN(C)C)C(=O)OCc2c1cc1n(c2=O)Cc2cc3c(N)cccc3nc2-1 (centres undefined),3.2µM*,-9,?,-1,3%,?,5.8µM*,1.8µM*,?,16%
O=C(Nc1cc(Cl)cc(Cl)c1)N[C@@H]1CC[C@@H](CCNS(=O)(=O)c2cccc(F)c2)O[C@@H]1CO,/,-9,/,-7,/,/,/,/,/,/
COc1ccc(-c2cn[nH]c2-c2ccc(OCc3ccc([N+](=O)[O-])cc3)cc2O)cc1OC,8.9µM*,2,/,0,-45%,i,21µM*,?,?,23%
CCn1c(-c2ccc(C(C)(C)C)cc2)n[nH]c1=S,-18%,-7,-10%,-30,-20%,i,/,/,/,/
CN1CCC[C@H]1CCNc1ccc2c(=O)c3ccccc3n(C)c2c1,16µM*,0,?,35,0%,/,?,?,21µM*,62%
c1ccc(COc2cccc(CN3CCCCC3)c2)cc1,-4%,-23,-51%,?,0%,?,/,/,/,/
Cc1noc(C)c1S(=O)(=O)N(CC(=O)NCCc1ccc(Cl)cc1)c1ccc(C(C)C)cc1,-1%,0,1%,/,-14%,i,/,/,/,/
CC(NC(=O)c1cnc2ccccc2n1)c1ccccc1 (centres undefined),-2%,10,19%,3,-7%,i,/,/,/,/
O=C(Cn1cc(SCc2ccc(Cl)cc2)c2ccccc21)N1CCCC1,-60%,-33,/,/,-32%,/,/,/,/,/
CN(C)c1ccc(C(CNC(=O)c2cccc(C(F)(F)F)c2)N2CCCC2)cc1 (centres undefined),-27%,-23,/,/,-37%,/,/,/,/,/
Cc1c(/C=N\NC(=O)C2COc3ccccc3O2)c2ccccc2n1C (centres undefined),8.9µM*,2,14%,-11,-2%,?,5.8µM*,-13%,6.5µM*,-5%
O=C(CSC1=NCCS1)Nc1ccnc2ccccc12,?,-3,-13%,-15,-26%,i,10µM*,8%,-3%,-20%
CCCSCCCNC(=O)Cn1c(-c2cccs2)cc2ccccc21,?,11,-3%,/,-28%,i,/,/,/,/
CN(CCO)C(=O)c1cn(C2CCN(Cc3cccc4ccccc34)CC2)nn1,/,/,/,/,/,i,/,/,/,/
CC[C@]12c3[nH]c4cc(-c5ccco5)ccc4c3CCN1C(=O)[C@@H](CC(=O)NCc1ccco1)C[C@@H]2C(=O)N1CCN(C(=O)C2CC2)CC1,-1%,-2,-2%,?,2%,i,/,/,/,/
CN(C)CCCN(C(=O)CCOc1ccccc1)c1nc2ccc(F)cc2s1,3.5µM*,-24,/,-91*,-125%,?,15µM*,?,8.2µM*,?
O=C(CCN1C(=O)/C(=C\c2cccs2)SC1=S)Nc1ccc(C(=O)O)cc1,1%,2,9%,-10,-2%,i,/,/,/,/
Cc1cc(Cl)ccc1C(O)c1ncc(-c2ccc3ccccc3c2)[nH]1 (centres undefined),?,2,5%,15,-70%,?,/,/,/,/
